Results filed as inconclusive are left out. A number with no mark means an inactive call. Active and inactive are the calls of the source. The call rests on the fitted dose curve; in most records, active means well fitted activation curve with a large enough effect; inconclusive means small, poorly fitted or top-dose-only effect; inactive means flat fitted curve, though single readings scatter.
Experiment: qHTS Assay for NPC1 Promoter Activators: Initial hit validation from the primary screen;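 on activity, positive = activation: reporter driven by the mutant form of the NPC1 promoter; % of control where 0% means no effect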
Conditions: Huh7 NPC1 promoter-luciferase reporter, luminescence, 24 h; series mostly up to 46.1 µM; activity, positive = activation: at the top concentration
Outline: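 Promoter activation measured as luciferase luminescence (Amplite reagent, 10 minutes ambient) after 24 hours' compound exposure at 37C. Cells: NPC1-luciferase Huh7, 1500 per well, reduced-serum OP-MEM I plus 10% FBS.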
Potency means the concentration at half of the fitted maximal effect.

SMILES | activity, positive = activation | Potency
CC(C)C(NC(=O)c1ccc([N+](=O)[O-])cc1Cl)C(=O)N1CCCC1 (stereo not drawn) | 3.15% | –
Cc1nnc2n(c1=O)N=C(c1ccc(Cl)cc1)CS2 | – | 1120 nM (active)
Cc1cc(C)cc(N(CC(=O)NC2CCCC2)C(=O)CNC(=O)c2ccco2)c1 | 5.42% | –
O=C(O)C1=CC[C@@H](c2ccc(Cl)cc2)N(S(=O)(=O)c2ccc(Cl)cc2)[C@H]1c1ccccc1 | -1.2% | –
Cc1ccc(NC(=O)c2cccc(N3C(=O)CCC3=O)c2)nc1 | 8.48% | –
COc1ccc(-c2csc(N(CCCN(C)C)C(=O)c3ccccc3C)n2)cc1 | -14.9% | –
Cc1nc(SCC(=O)NC(=O)NC(C)(C)C)nc(C)c1C | 1.65% | –
Cc1ccc2c(c1)sc1nc(=O)n(-c3ccccc3)c(=O)n12 | – | 705 nM (active)
O=C(CSc1nnc(-c2ccccc2)o1)Nc1ccccc1F | – | 250 nM (active)
CCOC(=O)c1ccccc1NC(=O)CSc1nnc(Cc2cccn2C)n1-c1ccc(F)cc1 | -12.2% | –
CC(=O)c1cccc(NC(=O)N2CCOCC2)c1 | 4.65% | –
Cc1cccc(NC(=O)CSc2nc3ccccc3o2)c1 | 13.4% | –
O=C(c1cccc(Oc2ccc([N+](=O)[O-])cc2)c1)N1CCOCC1 | -1.18% | –
O=C(Nc1ccc(-c2nc3cccnc3s2)cc1)c1ccc(Cl)nc1 | – | 1250 nM (active)
O=C(CSc1nnc(-c2ccc([N+](=O)[O-])cc2)o1)Nc1ccccn1 | – | 628 nM (active)
O=C(CN1C(=O)COc2ccc(Cl)cc21)NCC1CCCO1 (stereo not drawn) | -1.19% | –
Cc1ccc(C)c(Nc2cc(C)nc3ncnn23)c1 | -7.93% | –

SMILES | activity, positive = activation | Potency
COC(=O)c1sccc1NC(=S)OC | -1.26% | –
O=C(CCN1C(=O)c2ccccc2C1=O)Nc1ccc(-c2nc3ccccc3s2)cc1 | – | 250 nM (active)
CCOc1ccc(S(=O)(=O)NCc2ccccc2)cc1C(N)=O | -4.97% | –
CCOCC(=O)Nc1c(C(=O)Nc2ccc3c(c2)OCCO3)oc2ccccc12 | – | 888 nM (active)
COc1ccccc1N(C(=O)c1snc(C(N)=O)c1N)C(C(=O)NC1CCCCC1)c1cccc(OC)c1OC (stereo not drawn) | -11.6% | –
COc1ccc(NC(=O)Nc2ccc(Cc3ccncc3)cc2)cc1OC | -8.22% | –
COc1ccc(C(c2nnnn2CCc2ccccc2)N2CCN(C3CCCC3)CC2)cc1 (stereo not drawn) | 3.38% | –
O=C(CCS(=O)(=O)c1ccccc1)Nc1ccc(-c2nc3ccccc3s2)cc1 | – | 158 nM (active)
CCCCc1cc(=O)oc2cc(OCC(=O)N3CCOCC3)ccc12 | 5.92% | –
COc1ccccc1NC(=S)NCc1ccc(Cl)cc1 | 1.66% | –
COc1cccc(C(C(=O)NC2CCCC2)N(CCC(C)C)C(=O)CCC(=O)Nc2cc(C)on2)c1 (stereo not drawn) | -13.5% | –
O=C(NNC(=O)C1COc2ccccc2O1)c1ccccc1O (stereo not drawn) | 5.4% | –
O=C(CSc1nnc(-c2ccccn2)o1)Nc1ccccc1Cl | – | 1250 nM (active)
CCOC(=O)c1csc(COc2ccc(OC)cc2)n1 | – | 705 nM (active)
O=C(NCC1CCCO1)C(c1ccc(F)cc1)N(Cc1ccc2c(c1)OCO2)C(=O)c1ccc(CN2CCOCC2)o1 (stereo not drawn) | 3.75% | –
O=C(CSc1nnc(Cc2cc(=O)[nH]c(=O)[nH]2)n1-c1ccc(Cl)cc1)NC1CCCC1 | -2.11% | –
